# The supplement of paper PMC6555819
# System: LXRb homodimer (NR concentration 270 nM)
# Test: PBM binding z-score (relative to random genomic background probes); higher = stronger binding; sequences stand for … in GC…GCGATTGACAGCGTAGAATGAAGG
# In short: (§1)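 Scanned fluorescence from custom Agilent 4×180K protein-binding microarrays was regression-normalized. Binding z-scores use random background probes as reference. Ligand-free nuclear receptor dimers were incubated on the arrays for 1 h and detected with antibodies against each partner (one per run).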
row,Sequence,PBM binding z-score
1,TATACAGGGTCAAATGCCAGAGTACGAATGTCGA,3.42
2,GTACCAAGGTGAATAGGTCGTTCATGAGTAGGCG,-0.594
3,GCTTACGGGTCAAAGGTTCTAGCATGAATAGAAT,-0.186
4,CTCAAAAGGTCGGTTGAGGTGAGTATACGGATAA,0.0339
5,GGAACGAGGGCAAGTTGATAACAGAGTTTGATGG,-0.233
6,CCTGCTAGGTCATGGTCAGCCAATCTACAGTATG,-0.0584
7,ACTCGGAGGACAAAGGTCGGAGCTACGCCAGTGA,-0.291
8,CCTACTGGGCCAAAAAGGTCAGTGATGCCGATAA,-0.789
9,TGAATGAGGTTAAAGATCAGGGTACGTGGCGTCG,0.353
10,GATGCAGGGTCAGCTAGAGGCCAGAGTATGGAAA,-0.68
11,TCTCGGAGGACACGAAAGGTCAAAGCTCGACATC,0.987
12,ACTAGCAGGCCAAGTTTGTGTCACTCAAACAAAG,-0.886
13,CCTCGGAGGGCAGAAGGTCAGAGCTGTCCGCTTT,-1.06
14,GCGGCTAGGTCAGGTTGGTCAGCTAACGGGTACG,-0.613
15,CTCGAAAGGTCGGTTGAGGTGAGTATGCGGATAA,-0.0928
16,TCTAGTTGGTCAAAGGGCACACACTCGAAATGCG,0.0761
17,TCATATAGGTAAAAGTTGAAAGTCGGTGTGGTAA,-0.0163
18,CAAACTAGGTCAAGAGGTCAAAGTGCGCTTCCCG,2.04
19,TTACCAAGCTGAAAGGTCGTTGATGCACGCCTTG,-1.11
20,CTCGAAAGGTCGGCTGAGGTGAGTATACGGATAA,-0.336

row,Sequence,PBM binding z-score
1,ATATGTAGGCTAAGGGTCATTCAGGTTGGTTCGC,1.39
2,TCGAGTAGGTTACCAATCGGGCATTCAGCTTTCT,-1.27
3,ATATGTAGGTTAAGGGTCATTCACGTTGGTTCGC,1.26
4,ATCGAAAGGTCGAAGGTGAGTATACCCACCCGAA,0.5
5,ACTCGGCGGACAAAGGTCAGAGCTACGCCAGTGA,-0.304
6,CGTCCAAGGTCATAGGAGGTCAGTGGAGACAGAT,1.44
7,GCTGCTAGGTCAGGTTGGTGAGCTAACGGGTACG,-0.485
8,CAAACTCGGTCACCGGAAGGTCAAAGTCCGCATG,1.28
9,AGAATGAGGTTATACGTAGATCAGGGCAGAAAGT,-0.0553
10,TCTATTAGTTGAAGGGCAATCGACGAGTCCGTTT,0.176
11,GCTAGTTGGTCAGTAGAAGGTCACACACCGGTCG,0.231
12,CTAACTAGGTCAGAACAGGACAGTGAAGGATGAT,-0.0139
13,TTACCAAGGTGAAAGCTCGTTGATGCACGCCTTG,-1.12
14,ATCGAAAGGTCGTAAGGTGAGTATACAGAAAGGC,0.6
15,TGAATGAGGTTAAAGATCAGCGAACGTGGCGTCG,0.0932
16,GATACTGGGTCAAGGCCAGAGTACGCGTATTGAT,-0.791
17,TCATGTAGGTAAACAGGTGAAAGTCCGTAAGTTA,-0.709
18,CCTCGTTGGTCAAGGTCACACACGCTATAGGTAC,1.08
19,TCTTGTAGATCAATAGAGGTTACGAAAGTGCGCT,0.24

# System: PPARa:RXRa (NR concentration 270 nM, RXRa partner concentration 90 nM)
# Test: as above
# In short: as §1
row,Sequence,PBM binding z-score
1,TATACAGGGTCAAATGCCAGAGTACGAATGTCGA,6.33
2,GTACCAAGGTGAATAGGTCGTTCATGAGTAGGCG,2.17
3,GCTTACGGGTCAAAGGTTCTAGCATGAATAGAAT,5.91
4,CTCAAAAGGTCGGTTGAGGTGAGTATACGGATAA,2.98
5,GGAACGAGGGCAAGTTGATAACAGAGTTTGATGG,1.76
6,CCTGCTAGGTCATGGTCAGCCAATCTACAGTATG,3.49
7,ACTCGGAGGACAAAGGTCGGAGCTACGCCAGTGA,2.9
8,CCTACTGGGCCAAAAAGGTCAGTGATGCCGATAA,3.36
9,TGAATGAGGTTAAAGATCAGGGTACGTGGCGTCG,4.43
10,GATGCAGGGTCAGCTAGAGGCCAGAGTATGGAAA,4.37
11,TCTCGGAGGACACGAAAGGTCAAAGCTCGACATC,4.72
12,ACTAGCAGGCCAAGTTTGTGTCACTCAAACAAAG,-0.219
13,CCTCGGAGGGCAGAAGGTCAGAGCTGTCCGCTTT,2.48
14,GCGGCTAGGTCAGGTTGGTCAGCTAACGGGTACG,1.33
15,CTCGAAAGGTCGGTTGAGGTGAGTATGCGGATAA,2.67
16,TCTAGTTGGTCAAAGGGCACACACTCGAAATGCG,4.28
17,TCATATAGGTAAAAGTTGAAAGTCGGTGTGGTAA,4.24
18,CAAACTAGGTCAAGAGGTCAAAGTGCGCTTCCCG,6.59
19,TTACCAAGCTGAAAGGTCGTTGATGCACGCCTTG,2.08
20,CTCGAAAGGTCGGCTGAGGTGAGTATACGGATAA,3.62

row,Sequence,PBM binding z-score
1,ATATGTAGGCTAAGGGTCATTCAGGTTGGTTCGC,6.17
2,TCGAGTAGGTTACCAATCGGGCATTCAGCTTTCT,0.717
3,ATATGTAGGTTAAGGGTCATTCACGTTGGTTCGC,6.49
4,ATCGAAAGGTCGAAGGTGAGTATACCCACCCGAA,4.67
5,ACTCGGCGGACAAAGGTCAGAGCTACGCCAGTGA,4.34
6,CGTCCAAGGTCATAGGAGGTCAGTGGAGACAGAT,5.76
7,GCTGCTAGGTCAGGTTGGTGAGCTAACGGGTACG,1.22
8,CAAACTCGGTCACCGGAAGGTCAAAGTCCGCATG,4.39
9,AGAATGAGGTTATACGTAGATCAGGGCAGAAAGT,3.17
10,TCTATTAGTTGAAGGGCAATCGACGAGTCCGTTT,0.795
11,GCTAGTTGGTCAGTAGAAGGTCACACACCGGTCG,2.69
12,CTAACTAGGTCAGAACAGGACAGTGAAGGATGAT,3.16
13,TTACCAAGGTGAAAGCTCGTTGATGCACGCCTTG,1.29
14,ATCGAAAGGTCGTAAGGTGAGTATACAGAAAGGC,4.62
15,TGAATGAGGTTAAAGATCAGCGAACGTGGCGTCG,4.55
16,GATACTGGGTCAAGGCCAGAGTACGCGTATTGAT,4.05
17,TCATGTAGGTAAACAGGTGAAAGTCCGTAAGTTA,2.46
18,CCTCGTTGGTCAAGGTCACACACGCTATAGGTAC,4.07
19,TCTTGTAGATCAATAGAGGTTACGAAAGTGCGCT,2.12
